Records with an inconclusive call do not appear. Active and inactive are the calls of the source. The calls were made as follows: active = hit-call score of the fitted dose curve at least 0.9, where 1 is the maximum; inconclusive = response in the unintended direction; inactive = score below 0.9.

This experiment deals with Sodium/Iodide Symporter (NIS), SLC5A5 (gene 6528). As to the kind of experiment: CPHEA_Stoker_NIS_Inhibition_RAIU: CPHEA's Radioactive Iodide Uptake (RAIU) Assay for Sodium/Iodide Symporter (NIS) Inhibition, Stoker and Laws Labs (AID 2283841). The protocol:
CPHEA_Stoker_NIS is a cell-based, single-readout assay that uses hNIS-HEK293T-EPA, a novel human kidney cell line expressing human NIS, with measurements taken at 2 hours after chemical dosing in a 96-well plate. This radioactive iodide uptake (RAIU) assay is used to identify inhibitors of NIS-mediated iodide uptake. A parallel cytoxicity assay (Cell Titer Glo, Promega) was also run in the same cell line.CPHEA_Stoker_NIS_Inhibition_RAIU is one of 2 assay components measured from the CPHEA_Stoker_NIS assay. It is designed to make measurements of radioactive substrate uptake to understand transporter function, as detected with 125-i signals by MicroBeta radioactivity plate reader technology.Data from the assay component CPHEA_Stoker_NIS_Inhibition_RAIU was analyzed at the endpoint, CPHEA_Stoker_NIS_Inhibition_RAIU, in the positive analysis fitting direction relative to DMSO as the negative control and baseline of activity. Measures of radioactive substrate uptake for loss-of-signal activity can be used to understand the effects on transporter function at the pathway level as they relate to the sodium-iodide symporter, gene SLC5A5. To generalize the intended target to other relatable targets, this assay endpoint is annotated to the transporter intended target family, where the subfamily is sodium-iodide symporter (NIS).
hNIS-HEK293T-EPA cells were seeded with a MultiFlo FX dispenser (BioTek, Winooski, VT) into ScintiPlate-96 microplates (Perkin Elmer, Waltham, MA) at a density of 4.0x10^4 cells per well in 200uL growth media and incubated for 40 hours before experimentation. On day of the assay, carrier-free 125I (Perkin-Elmer, Waltham, MA; specific activity: 17.4Ci/mg) was diluted with Hanks' balanced salt solution (Sigma, St. Louis, MO) supplemented with 10mM HEPES (uptake buffer; pH 7.4) at 5uCi/mL (288pg 125I/mL uptake buffer; 2.30nM). The assay was initiated by washing cells twice with 200uL uptake buffer using a 96-well Tecan HydroSpeed plate washer (Tecan, Mannedorf, Switzerland). Uptake buffer (59.7uL) was then added back to each well. Chemical samples (350nL at 200X) were administered using the HDR tool as previously described to achieve a 1X chemical/0.5% final DMSO concentration with subsequent addition of 10uL of 125I dilution (final [125I]: 329pM; 2.88pg/well) for a final reaction volume of 70uL/well. Cells were incubated at room temperature for 2 hours and then washed twice with 200uL ice cold uptake buffer. All uptake buffer was aspirated from wells, plates were sealed, and read on a MicroBeta2 plate reader (Perkin Elmer, Waltham, MA) using a detection protocol to measure CPM corresponding to intracellular 125I concentration. Each chemical concentration (0.001, 0.01, 0.1, 1.0, 10, and 100uM) was assayed in triplicate with three independent biological replicate plates (3 sequential cell passages). Additionally, a concentration response of NaClO4 (0.001, 0.01, 0.1, 1.0, 10, and 100uM) served as a positive control inhibition curve on each RAIU assay plate. DMSO control wells were assayed on each plate as a measure of maximum iodide uptake for normalization and determination of intra- and inter-assay variation. (Toxicol In Vitro, 2017, 40:66-78).
Turning to `CN(C)c1ccc(Cc2ccc(N(C)C)cc2)cc1`, the result was inactive.

On to `O=P(OC(CCl)CCl)(OC(CCl)CCl)OC(CCl)CCl`, for which the outcome was inactive.

For the molecule `Cc1[nH]cnc1C[C@H]1CCc2c(C)c3ccccc3n2C1=O`, the outcome was inactive.

For the molecule `CCOC(=O)COc1ccc2c(c1)CC(NCC(O)c1cccc(Cl)c1)CC2` (centres undefined), the outcome was inactive.

Turning to `Clc1nc(Cl)c(Cl)c(Cl)c1Cl`, the result was inactive.

On to `O=c1[nH]c2ccc(S(=O)CCN3CCC(Cc4ccc(F)cc4)CC3)cc2o1` (centres undefined), for which the result was inactive.

One may read the AC50 as the concentration at which the activity in the assay is half-maximal. Regarding `Fc1ccccc1[C@@H](F)COC1CCC(Nc2ncnc3[nH]ncc23)CC1` (some centres undefined), the AC50 is 89.1 µM (active).

As for `COc1cccc(-c2ccc(/C=C\CN3CCCCCC3)cc2Cl)c1`, the result was inactive.

For the molecule `COCCOc1cc2cc(C(=O)NC3CCN(C(C)C)CC3)n(CC(=O)Nc3ccc(Cl)cn3)c2cn1`, the outcome was inactive.

Take `O=C(CCCCCCCCc1cccnc1)N1CCC(C=C(c2ccccc2)c2ccccc2)CC1`: the outcome was inactive.

In the case of `CC(C)c1cccc(C(C)C)c1N1C(=O)c2ccc(O)cc2C1=O`, the result was inactive.

`CCOc1cccc(-n2cc(C(=O)N3CCN(c4cc(C(=O)O)c5ccccc5c4)CC3)nc2-c2ccc(C)cc2)c1`: the AC50 is 83.6 µM (active).

For the molecule `O=C(OC[C@H]1O[C@@H](OC(=O)c2cc(O)c(O)c(OC(=O)c3cc(O)c(O)c(O)c3)c2)[C@H](OC(=O)c2cc(O)c(O)c(OC(=O)c3cc(O)c(O)c(O)c3)c2)[C@@H](OC(=O)c2cc(O)c(O)c(OC(=O)c3cc(O)c(O)c(O)c3)c2)[C@@H]1OC(=O)c1cc(O)c(O)c(OC(=O)c2cc(O)c(O)c(O)c2)c1)c1cc(O)c(O)c(OC(=O)c2cc(O)c(O)c(O)c2)c1`, the result was inactive.

As to `O=C(O)c1cc(N=Nc2ccc(S(=O)(=O)Nc3ccccn3)cc2)ccc1O`, the outcome was inactive.

For the origin of these results see PubChem BioAssay (EPA / NIEHS).
